Results from the supplement of paper PMC13380429.

System: Vero E6 infected with SARS-CoV-2
Assay: inhibition of SARS-CoV-2 cytopathic effect; higher = more antiviral protection, active = above 15
Conditions: 48 h

Measured: inhibition of SARS-CoV-2 cytopathic effect

CC(=O)Nc1cccc(-n2c(=O)n(C3CC3)c(=O)c3c(Nc4ccc(I)cc4F)n(C)c(=O)c(C)c32)c1 [trametinib]
inactive: 1 nM -1.42% | 8.33 nM -7.51% | 100 nM -14.6% | 833.33 nM -16.9% | 10000 nM -17.4%

O=C(Nc1ccc(-c2ccncc2)cc1)N[C@H](CO)c1ccccc1
inactive: 1 nM -3.49% | 8.33 nM 2.37% | 100 nM -1.14% | 833.33 nM -0.94% | 10000 nM -7.89%

CN1CCC(OC(c2ccccc2)c2ccccc2)CC1 [diphenylpyraline]
inactive: 1 nM 0.97% | 8.33 nM 0% | 100 nM 0% | 833.33 nM 0.39% | 10000 nM -1.64%

CC(C)(C)c1ccc(S(=O)(=O)NCc2ccc(C(=O)Nc3cccnc3)cc2)cc1
inactive: 1 nM 1.28% | 8.33 nM 0.01% | 100 nM -0.96% | 833.33 nM -2.95% | 10000 nM -10.9%

OC[C@H]1O[C@@H](c2ccc(F)c(Cc3cc4ccccc4s3)c2)[C@H](O)[C@@H](O)[C@@H]1O [ipragliflozin-L-proline]
inactive: 1 nM 0.82% | 8.33 nM -0.16% | 100 nM 0.41% | 833.33 nM 0.42% | 10000 nM 0.4%

Nc1nc2[nH]cnc2c(=S)[nH]1 [thioguanine]
inactive: 1 nM -0.56% | 8.33 nM -0.26% | 100 nM 1.4% | 833.33 nM 2.65% | 10000 nM 5.44%

CC1(C)S[C@@H]2[C@H](NC(=O)[C@H](NC(=O)N3CCNC3=O)c3ccccc3)C(=O)N2[C@H]1C(=O)O [azlocillin]
inactive: 1 nM -1.64% | 8.33 nM -1.64% | 100 nM 1.05% | 833.33 nM -1.76% | 10000 nM -1.54%

Nc1cc(F)ccc1NC(=O)/C=C/c1cnn(C/C=C/c2ccccc2)c1
inactive: 1 nM -1.39% | 8.33 nM 1.78% | 100 nM 0.89% | 833.33 nM -2.26% | 10000 nM -1.9%
